Experimental data taken from PubChem BioAssay (Tox21).
Results filed as inconclusive are left out. The source made the active and inactive calls. Unless noted, calls come from the whole dose curve; as a rule, active = well fitted curve in the direction sought with a large enough effect in the repeat runs; inconclusive = weak or mixed curves; inactive = no such curve, though single readings can be large; an effect the other way counts as inactive or inconclusive.

Assays:
[1] = qHTS assay for small molecule agonists of the p53 signaling pathway (AID 651631; calls by dose curve; note: nearly all actives have a fitted effect of over 15% in size)
Outline: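 Testing took place in human colorectal HCT-116 cells with stable p53RE-driven beta-lactamase. After 16 h of compound exposure at 37 °C, a FRET substrate was added and fluorescence recorded 2 h later.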

[2] = qHTS assay for small molecules that induce genotoxicity in human embryonic kidney cells expressing luciferase-tagged ATAD5 (AID 651632); note: nearly all actives have a fitted effect of over 15% in size
Outline: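 Genotoxicity read-out via ATAD5-luciferase: HEK293T cells, 16 hr compound incubation at 37C, Amplite detection.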

[3] = qHTS assay for small molecule agonists of the p53 signaling pathway - cell viability (AID 651633; calls by dose curve; note: series mostly up to about 83 µM; nearly all actives have a fitted effect of over 30% in size)
Outline: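 p53RE-bla cells were treated with compound for 16 hours at 37 C. Cytotoxicity was then measured as CellTiter-Glo luminescence after 30 min at room temperature.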

[4] = qHTS assay for small molecules that induce genotoxicity in human embryonic kidney cells expressing luciferase-tagged ATAD5 - cell viability (AID 651634; calls by dose curve; note: nearly all actives have a fitted effect of over 25% in size; note: potency is the fitted concentration of half-maximal effect)
Outline: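 Live-cell protease activity (CellTiter-Fluor, fluorescence) indicates viability. HEK293T cells with luciferase-tagged ATAD5; 15.5 hr compound treatment at 37C.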

[5] = qHTS assay for small molecule disruptors of the mitochondrial membrane potential - cell viability (AID 720634; calls by dose curve;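 note: human HepG2 liver cancer cells; series mostly up to about 83 µM; nearly all actives have a fitted effect of over 20% in size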)
Outline: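 Human hepatoma HepG2 cells were treated for 1 hr with test chemicals, then given m-MPI dye and CellTiter-Glo. Cell viability reflects luminescence proportional to cellular ATP.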

[6] = qHTS assay to test for compound auto fluorescence at 590 nm (red) in HepG2 cells (AID 720674)
Outline: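 Seeding: 2,000 HepG2 cells/well, MEM/10% FBS, overnight 37 C. Dosing: compound vs DMSO. Incubation: 1 hr, 37 C, 5% CO2. Read: fluorescence 540 ex/590 em, Rose Bengal sodium as red reference.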

[7] = qHTS assay to test for compound auto fluorescence at 535 nm (green) in HepG2 cells (AID 720675)
[8] = qHTS assay to test for compound auto fluorescence at 460 nm (blue) in HEK293 cells (AID 720678)
Outline: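 After cell attachment (4-5 hr, 37C), compounds were pinned onto HEK293 monolayers in 10% dialyzed FBS medium. The blue channel (405/460 nm) was read following overnight culture. Equivalency was calculated against triamterene.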

[9] = qHTS assay to test for compound auto fluorescence at 590 nm (red) in HEK293 cells (AID 720679)
Outline: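 Plates of HEK293 cells (10% dialyzed FBS) are treated with 23 nL compound or DMSO vehicle after a 4-5 hr attachment period, incubated overnight at 37C, and read for red fluorescence at 540/590nm.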

[10] = qHTS assay to test for compound auto fluorescence at 535 nm (green) in HEK293 cells (AID 720680)
[11] = qHTS assay to test for compound auto fluorescence at 535 nm (green) in HEK293 cell free culture (AID 720682)
Outline: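 DMEM + 10% FBS, cell-free; cpd or DMSO pinned in; Ex485/Em535 read; output as fluorescein-equivalent signal.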

[12] = qHTS assay to test for compound auto fluorescence at 590 nm (red) in HepG2 cell free culture (AID 720684)
Outline: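 Compound was pinned into wells holding MEM with 10% FBS and no cells, and red fluorescence was read at Ex/Em 540/590 nm. Signal is expressed as auto fluorescence equivalency relative to Rose Bengal sodium.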

[13] = qHTS assay to test for compound auto fluorescence at 460 nm (blue) in HepG2 cell free culture (AID 720685)
Outline: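 Compound (23 nL) or DMSO pinned into cell-free MEM with 10% FBS; blue fluorescence read at 405/460 nm excitation/emission, expressed as auto-fluorescence equivalency to triamterene.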

[14] = qHTS assay to test for compound auto fluorescence at 535 nm (green) in HepG2 cell free culture (AID 720686)
[15] = biological target: Glucocorticoid receptor (Homo sapiens) (UniProt P04150); assay: qHTS assay to identify small molecule agonists of the glucocorticoid receptor (GR) signaling pathway (AID 720691; active = well fitted activation curve with a large enough effect in the signal ratio in the repeat runs, not every such curve was filed as active; the % refers to the signal ratio)
Outline: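 Beta-lactamase reporter activity, read as fluorescence intensity, was measured in GR-bla HeLa cells exposed to compounds for 18 h at 37 C and then loaded with LiveBLAzer B/G FRET substrate for 2 h at room temperature.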

[16] = biological target: Glucocorticoid receptor (Homo sapiens) (UniProt P04150); assay: qHTS assay to identify small molecule antagonists of the glucocorticoid receptor (GR) signaling pathway (AID 720692; active = well fitted inhibition curve with a large enough effect in the signal ratio in the repeat runs, not every such curve was filed as active; the % refers to the signal ratio; note: potency is the fitted concentration of half-maximal effect)
Outline: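 Fluorescence from cleaved LiveBLAzer B/G FRET substrate reports GRE-driven beta-lactamase in HeLa cells; compounds are tested against 5 nM dexamethasone (final) over 18 h at 37 C, substrate incubation 2 h at room temperature.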

[17] = qHTS assay to test for compound auto fluorescence at 460 nm (blue) in HEK293 cell free culture (AID 720681)
Outline: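 Compounds were added to cell-free DMEM with 10% FBS and fluorescence read directly. The blue channel used 405 nm excitation and 460 nm emission, with triamterene as the reference fluorophore.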

[18] = qHTS assay to test for compound auto fluorescence at 590 nm (red) in HEK293 cell free culture (AID 720683)
Outline: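 Cell-free wells of DMEM with 10% FBS received compound, and intrinsic fluorescence was read at excitation/emission 540/590 nm. Values expressed as equivalence to Rose Bengal sodium.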

[19] = qHTS assay to test for compound auto fluorescence at 460 nm (blue) in HepG2 cells (AID 720687)
Outline: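 HepG2 cells in MEM with 10% FBS, attached overnight at 37 C, were exposed to compound or DMSO for 1 hr at 37 C, 5% CO2. Blue fluorescence was read at 405/460 nm, with triamterene as reference fluorophore.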

[20] = qHTS assay for small molecule disruptors of the mitochondrial membrane potential (AID 720635)
Outline: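 HepG2 cells exposed to compound 1 hr at 37C, then Mito-MPS dye 30 min. Ratio read of aggregate (540/590 nm) versus monomer (490/535 nm) fluorescence.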
% is set by controls: 0 for no effect and ±100 for the full control effect.

Chain of Glucocorticoid receptor (Homo sapiens) (P04150 whole entry, looked up): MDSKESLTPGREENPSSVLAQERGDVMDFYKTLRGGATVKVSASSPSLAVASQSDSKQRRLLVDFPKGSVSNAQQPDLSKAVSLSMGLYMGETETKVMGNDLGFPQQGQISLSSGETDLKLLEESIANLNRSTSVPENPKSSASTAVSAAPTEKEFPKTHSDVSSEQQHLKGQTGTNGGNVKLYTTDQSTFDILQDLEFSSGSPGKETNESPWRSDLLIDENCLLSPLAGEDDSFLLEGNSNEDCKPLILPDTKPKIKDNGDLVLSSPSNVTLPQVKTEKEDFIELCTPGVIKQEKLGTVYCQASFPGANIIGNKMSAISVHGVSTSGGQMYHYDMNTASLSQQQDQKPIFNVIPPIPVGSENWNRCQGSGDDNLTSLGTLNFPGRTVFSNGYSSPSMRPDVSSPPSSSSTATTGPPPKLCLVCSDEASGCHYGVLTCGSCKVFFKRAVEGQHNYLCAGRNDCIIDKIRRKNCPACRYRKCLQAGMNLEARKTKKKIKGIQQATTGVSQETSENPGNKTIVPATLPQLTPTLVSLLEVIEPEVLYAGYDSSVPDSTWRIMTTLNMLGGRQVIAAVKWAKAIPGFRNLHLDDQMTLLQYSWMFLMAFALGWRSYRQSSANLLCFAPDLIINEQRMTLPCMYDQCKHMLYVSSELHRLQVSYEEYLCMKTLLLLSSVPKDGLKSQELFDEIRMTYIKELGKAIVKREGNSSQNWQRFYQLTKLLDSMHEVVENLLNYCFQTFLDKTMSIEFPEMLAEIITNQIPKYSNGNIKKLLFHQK

CCN(CC)CCNC(=O)c1ccc(NC(C)=O)cc1
inactive: Potency [1] | Potency [2] | Potency [3] | Potency [4] | Potency [5] | outcome [6] | outcome [7] | Potency [8] | outcome [9] | outcome [10] | outcome [11] | outcome [12] | Potency [13] | outcome [14] | Potency [15] | Potency [16]

OCCSc1ccccc1
inactive: Potency [1] | Potency [2] | Potency [3] | Potency [4] | Potency [5] | outcome [6] | outcome [7] | Potency [8] | outcome [9] | outcome [10] | Potency [17] | outcome [11] | outcome [18] | outcome [12] | Potency [13] | outcome [14] | Potency [19] | Potency [15] | Potency [16]

COc1ccccc1N=Nc1c(S(=O)(=O)O)cc2cc(S(=O)(=O)O)cc(NC(C)=O)c2c1O
active: Potency [4] 28.8 µM
inactive: Potency [1] | Potency [2] | Potency [3] | Potency [5] | outcome [6] | outcome [7] | Potency [8] | outcome [10] | Potency [17] | outcome [11] | outcome [18] | outcome [12] | Potency [13] | outcome [14] | Potency [19] | Potency [15] | Potency [16]

CCCCC(CC)COC(=O)COc1ccc(Cl)cc1C (centres undefined)
inactive: Potency [1] | Potency [2] | Potency [3] | Potency [4] | Potency [5] | outcome [6] | outcome [7] | Potency [8] | outcome [9] | outcome [11] | outcome [18] | outcome [12] | Potency [13] | outcome [14] | Potency [19]

Cc1nc2ccccn2c(=O)c1CCN1CCC(C(=O)c2ccc(F)cc2)CC1
inactive: Potency [1] | Potency [2] | Potency [3] | Potency [4] | Potency [5] | outcome [6] | outcome [7] | Potency [8] | outcome [9] | outcome [10] | Potency [17] | outcome [11] | outcome [18] | Potency [13] | outcome [14] | Potency [15]

CC(C)(CCl)c1ccccc1
inactive: Potency [1] | Potency [2] | Potency [3] | Potency [4] | Potency [5] | outcome [6] | outcome [7] | Potency [8] | outcome [9] | outcome [10] | Potency [17] | outcome [11] | outcome [12] | Potency [13] | outcome [14] | Potency [19]

NCC1CCCC(CN)C1 (centres undefined)
inactive: Potency [1] | Potency [2] | Potency [3] | Potency [4] | Potency [5] | outcome [6] | outcome [7] | Potency [8] | outcome [9] | outcome [10] | outcome [11] | outcome [18] | outcome [12] | Potency [13] | outcome [14] | Potency [19] | Potency [15] | Potency [16]

C/C=C/C=C/CCCCCCCO
inactive: Potency [1] | Potency [2] | Potency [3] | Potency [4] | Potency [5] | outcome [6] | Potency [8] | outcome [9] | outcome [10] | Potency [17] | outcome [11] | outcome [18] | Potency [13] | outcome [14] | Potency [19] | Potency [15]
active: Potency [16] 38.9 µM

CCCOCCOCCO
inactive: Potency [1] | Potency [2] | Potency [3] | Potency [4] | Potency [5] | outcome [6] | Potency [8] | outcome [9] | outcome [10] | Potency [17] | outcome [11] | outcome [18] | Potency [13] | outcome [14] | Potency [19] | Potency [15] | Potency [16]

Cc1ccc(S)cc1
inactive: Potency [1] | Potency [2] | Potency [3] | Potency [4] | outcome [6] | outcome [7] | Potency [8] | outcome [9] | outcome [10] | Potency [17] | outcome [11] | outcome [12] | Potency [13] | outcome [14] | Potency [19]

CCOC(=O)CC(=O)C(=O)OCC
inactive: Potency [1] | Potency [2] | Potency [3] | Potency [4] | Potency [20] | outcome [6] | outcome [7] | Potency [8] | outcome [9] | outcome [10] | Potency [17] | outcome [11] | outcome [18] | outcome [12] | Potency [13] | outcome [14] | Potency [19] | Potency [15] | Potency [16]

CC(C)C(=O)O
inactive: Potency [1] | Potency [2] | Potency [3] | Potency [4] | outcome [6] | outcome [7] | Potency [8] | outcome [9] | outcome [10] | Potency [17] | outcome [11] | outcome [18] | outcome [12] | Potency [13] | Potency [15] | Potency [16]

CC(C)(C)C(=O)O
inactive: Potency [1] | Potency [2] | Potency [3] | Potency [4] | outcome [6] | outcome [7] | Potency [8] | outcome [9] | Potency [17] | outcome [11] | outcome [12] | Potency [13] | outcome [14] | Potency [15]

CCCCN(CCCC)CCCOC(=O)c1ccc(N)cc1
inactive: Potency [1] | Potency [2] | Potency [3] | Potency [4] | Potency [5] | fluorescence, relative to Rose Bengal [6] -0.556% [at 18.6 µM] | fluorescence, % of triamterene [8] -0.0222% [at 18.6 µM] | fluorescence, % of fluorescein [10] 0.0466% [at 18.6 µM] | fluorescence, % of fluorescent control [17] -0.0006% [at 18.6 µM] | activity change [11] -0.0464% [at 18.6 µM] | fluorescence, % of fluorescent control [18] 0.0804% [at 18.6 µM] | fluorescence, % of Rose Bengal [12] 0.0643% [at 18.6 µM] | fluorescence, % of fluorescent control [13] 0.138% [at 18.6 µM] | fluorescence, % of fluorescein control [14] -0.0572% [at 18.6 µM] | Potency [15] | Potency [16]

CC1=CC(=O)CC(C)(C)C1(O)/C=C/C(C)=C\C(=O)O (centres undefined)
inactive: Potency [1] | Potency [2] | Potency [3] | Potency [4] | outcome [6] | outcome [7] | Potency [8] | outcome [9] | outcome [10] | Potency [17] | outcome [11] | outcome [12] | Potency [13] | outcome [14] | Potency [19] | Potency [15] | Potency [16]
